# From PubChem BioAssay AID1259418 (Broad Institute, 2018)
# In all, about 3,400 compounds went through this assay and about 840 (25%) were called active. Inconclusive results (about 11%) are left out.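 Rule for the calls: active = fitted half-maximal concentration of signal decrease at or below twice the sample's top tested concentration; inconclusive = flat curve between -70 and -30 percent, or poor fit; inactive = flat within 30 percent, signal rise, or potency above limit.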 Not all results are given here. Potency and affinity values are given separately.
# Test: inhibitors of Toxoplasma growth in IFN-γ-primed HeLa – cell-based, ME49Luc, luciferase, 72 h, dose response (AID 1259418)
# Settings: T. gondii ME49Luc in IFN-y HeLa, active compounds read low, -100% = high-dose IFN-γ control wells; at 19.5 µM unless noted
row,Structure (SMILES),max activity
1,Cc1ccc2c(c1C)-n1cccc1C1(CCN(C(=O)COc3ccccc3)CC1)N2,-7.11% [at 2.6 µM] (inactive)
2,Nc1ccc(S(=O)(=O)NC(=O)c2ccccc2)cc1,-6.84% [at 5 µM] (inactive)
3,COc1cccc(CN2CCc3nc(SCc4nc(-c5ccc(C)cc5)oc4C)[nH]c(=O)c3C2)c1,42.8% (inactive)
4,Cc1ccc(-c2coc(-c3ccc(NC(=O)C(C)(C)C)cc3)n2)c(C)c1,40.9% (inactive)
5,CCc1ccccc1NC(=O)CN1CCC2(CC1)N=C(c1ccc(F)cc1)C(=O)N2,-11.7% [at 0.35 µM] (inactive)
6,CCc1nc(OCC(=O)NCc2ccc(F)cc2)c2ccccc2n1,-17.9% [at 0.68 µM] (inactive)
7,CCc1ccc(NC(=O)COc2nc(CC)nc3ccccc23)cc1,-19.6% [at 1.35 µM] (inactive)
8,CCc1nc(OCC(=O)NCc2ccc(C)cc2)c2ccccc2n1,13.9% (inactive)
9,Cc1nc(OCC(=O)Nc2ccc(C)c(F)c2)c2ccccc2n1,21.5% [at 10 µM] (inactive)
10,CCc1nc(OCC(=O)Nc2ccc(C)cc2)c2ccccc2n1,32.4% (inactive)
11,CCc1nc(OCC(=O)Nc2ccc(C)c(C)c2)c2ccccc2n1,17.1% [at 0.35 µM] (inactive)
12,CCc1nc(OCC(=O)Nc2cc(Cl)ccc2Cl)c2ccccc2n1,24.4% [at 2.6 µM] (inactive)
13,CCc1nc(OCC(=O)Nc2ccc(C)cc2Cl)c2ccccc2n1,18.6% [at 0.68 µM] (inactive)
14,Cc1cccc(-c2nc(Cn3nnc(-c4nc(-c5ccccc5Cl)no4)c3C)c(C)o2)c1,15.3% [at 10 µM] (inactive)
15,CCc1ccccc1NC(=O)Nc1ccc(-c2nc(-c3ccccc3)co2)cc1,13.1% [at 5 µM] (inactive)
16,Cc1nc(-c2ccc(F)cc2)sc1-c1ccc(SCc2ccc(Cl)cc2)nn1,-5.59% [at 1.35 µM] (inactive)
17,COc1cccc(C(=O)Nc2ccc(-c3nc(-c4ccc(C)cc4C)co3)cc2)c1,37.5% (inactive)
18,Cc1ccc(C)c(-c2coc(-c3ccc(NC(=O)C(C)C)cc3)n2)c1,14.2% (inactive)
19,COc1ccccc1-c1nc(Cn2nnc(-c3nc(-c4ccc(OC(C)C)cc4)no3)c2C)c(C)o1,-5.67% [at 1.35 µM] (inactive)
20,COc1cccc(-c2nc3c(s2)CN(C(=O)Nc2ccc(OC)cc2OC)CC3)c1,52.4% (inactive)
21,CC(C)OCCCNC(=O)CC1Nc2c3ccccc3nc(=S)n2C1=O (stereo not drawn),19.5% [at 0.16 µM] (inactive)
22,CCOc1ccc(-c2nc3c(s2)CN(S(=O)(=O)c2ccc(F)cc2)CC3)cc1,36.2% (inactive)
23,CCc1nc(OCC(=O)N(CC)c2ccccc2)c2ccccc2n1,9.96% [at 10 µM] (inactive)
24,CCN(C(=O)COc1nc(C)nc2ccccc12)c1ccccc1,18.8% [at 0.68 µM] (inactive)
25,CSc1ccc(-c2noc(-c3nnn(Cc4nc(-c5cccc(Cl)c5)oc4C)c3C)n2)cc1,12.2% [at 0.16 µM] (inactive)
26,Cc1ccc(NC(=O)CN2CCC3(CC2)N=C(c2ccc(Cl)cc2)C(=O)N3)cc1C,-6.27% [at 0.68 µM] (inactive)

row,Structure (SMILES),max activity
1,COc1ccc(-c2nc3c(s2)CN(S(=O)(=O)c2ccc(Cl)cc2)CC3)cc1,8.74% (inactive)
2,COc1ccc(-c2nc(Cn3c(=O)c4cccnc4n(-c4ccccc4)c3=O)c(C)o2)cc1,-4.3% [at 2.6 µM] (inactive)
3,CCc1c(C)sc2c1CCN(Cc1nc(-c3ccc(C)cc3)oc1C)C2c1ccccc1 (stereo not drawn),11.6% (inactive)
4,Cc1oc(-c2ccccc2)nc1Cn1nnc(-c2nc(-c3ccccc3Cl)no2)c1C,7.39% (inactive)
5,COC(=O)c1cccc(NC(=O)Nc2ccc(-c3nc(-c4ccccc4)co3)cc2)c1,9.82% (inactive)
6,COc1cccc(C(=O)N2CCC3(CC2)Nc2ccc(C)c(C)c2-n2cccc23)c1,-8.8% [at 0.16 µM] (inactive)
7,O=C(C1CCC1)N1CC(=O)N2[C@H](CO)[C@H](c3ccc(Br)cc3)[C@H]2C1,54.7% (inactive)
8,CN(C)CC(=O)N1C[C@@H]2N[C@H](C1)C2c1ccc(-c2ccccc2F)cc1 (stereo partly drawn),5.96% [at 10 µM] (inactive)
9,CN(C[C@H]1[C@H](c2ccccc2)[C@@H](CO)N1CC1CC1)C(=O)c1ccc(F)cc1,49.7% (inactive)
10,CCc1nc(OCC(=O)Nc2cccc(Cl)c2)c2ccccc2n1,20.4% [at 0.16 µM] (inactive)
11,CCOc1ccc(-c2nc3c(s2)CN(S(=O)(=O)c2cccc(Cl)c2C)CC3)cc1,15.9% [at 10 µM] (inactive)
12,Cc1ccc(C)c(-c2coc(-c3ccc(NC(=O)NCc4ccco4)cc3)n2)c1,-45.2% [at 1.35 µM] (inactive)
13,Cc1nc(CCNC(=O)C2CCN(C(=O)c3cccc(F)c3)CC2)cs1,-15.3% (inactive)
14,COc1cccc(C(=O)N2CCC(C(=O)NCCc3csc(C)n3)CC2)c1,-13.8% [at 0.16 µM] (inactive)
15,Cc1nc(CCNC(=O)C2CCN(C(=O)c3ccc(F)cc3)CC2)cs1,11.3% [at 2.6 µM] (inactive)
16,Cc1nc(CCNC(=O)C2CCN(C(=O)c3ccc(Cl)cc3)CC2)cs1,-28.7% (inactive)
17,O=C(C[C@H]1CC[C@H]2[C@@H](COC[C@@H](O)CN2C(=O)c2cc(Cl)cc(Cl)c2)O1)N1CCc2ccccc2C1,26.3% [at 10 µM] (inactive)
18,CCCNC(=O)C[C@H]1CC[C@@H]2[C@H](COC[C@H](O)CN2C(=O)Nc2ccc(Cl)c(Cl)c2)O1,33.9% (inactive)
19,CCOc1ccc(-c2nc3c(s2)CN(S(=O)(=O)c2ccc(F)cc2F)CC3)cc1,95.1% (inactive)
20,Clc1ccc(-c2nc(NCc3cccs3)c3ccccc3n2)cc1,13.5% [at 0.35 µM] (inactive)
21,CCc1nc(OCC(=O)Nc2ccc(Br)cc2F)c2ccccc2n1,35.6% [at 0.68 µM] (inactive)
22,O=S(=O)(c1ccc(F)cc1)N1CCCCN2[C@H](C1)[C@H](c1ccc(-c3cncnc3)cc1)[C@@H]2CO,22.1% [at 10 µM] (inactive)
23,CCOC(=O)Cc1ccc(NC(=O)Nc2ccc(-c3nc(-c4ccc(C)cc4C)co3)cc2)cc1,11.1% (inactive)
24,Cc1ccc(-c2nc(Cn3nnc(-c4nc(-c5ccc(Cl)cc5)no4)c3C)c(C)o2)cc1,-14.4% [at 0.68 µM] (inactive)
25,Cc1cccc(C2=NC3(CCN(CC(=O)Nc4ccc(F)cc4F)CC3)NC2=O)c1,-4.98% [at 0.68 µM] (inactive)
26,COc1cccc(CC(=O)Nc2ccc(-c3nc(-c4ccc(C)cc4C)co3)cc2)c1,-8.08% [at 1.35 µM] (inactive)

row,Structure (SMILES),max activity
1,CCOC(=O)Cn1cc(CN2CCCC2c2c(C)noc2CC)c2ccccc21 (stereo not drawn),12.1% [at 0.16 µM] (inactive)
2,CCn1cc(CN2CCCC2c2cc(C(C)C)on2)c2ccccc21 (stereo not drawn),8.42% [at 0.16 µM] (inactive)
3,COC(=O)Cn1cc(CN2CCCC2c2cc(C(C)C)no2)c2cc(OC)ccc21 (stereo not drawn),18.8% [at 0.35 µM] (inactive)
4,CCn1cc(CN2CCCC2c2cc(C(C)C)no2)c2cc(OC)ccc21 (stereo not drawn),5.61% [at 0.16 µM] (inactive)
5,COc1ccc(CC(=O)N2CCC3(CC2)Nc2ccc(C)c(C)c2-n2cccc23)cc1,9.26% [at 0.68 µM] (inactive)
6,COc1ccccc1NC(=O)N1CCc2nc(-c3ccc(C)cc3)sc2C1,44.9% (inactive)
7,Cc1ccccc1-c1nc(CN2CCN(C(=O)Nc3ccc(Cl)cc3)CC2)c(C)o1,-10.3% [at 0.35 µM] (inactive)
8,CN(C)c1nc(N2CCOCC2)nc2c1CN(Cc1cccs1)CC2,13.4% [at 5 µM] (inactive)
9,Cc1nc(N2CCCC2)nc2c1CCN(C(=O)c1ccoc1C)CC2,-9.94% [at 0.3 µM] (inactive)
10,CCOc1ccc(-c2nc3c(s2)CN(C(=O)Nc2cc(C)ccc2OC)CC3)cc1,14.6% (inactive)
11,COc1ccc(OCC(=O)N2CCC(C(=O)NCCc3csc(-c4ccccc4)n3)CC2)cc1,12.9% (inactive)
12,COc1ccc(-c2nc3c(s2)CN(S(=O)(=O)c2ccc(NC(C)=O)cc2)CC3)cc1,17.2% [at 10 µM] (inactive)
13,CCCCCNC(=O)CCC1Nc2c3ccccc3nc(=S)n2C1=O (stereo not drawn),12.1% [at 5 µM] (inactive)
14,O=C(NCCc1csc(-c2ccccc2)n1)C1CCN(C(=O)c2cccc(Cl)c2)CC1,7.04% [at 0.68 µM] (inactive)
15,O=C(NCCc1csc(-c2ccccc2)n1)C1CCN(C(=O)c2ccc(F)c(F)c2)CC1,18% [at 5 µM] (inactive)
16,Cc1ccccc1C(=O)N1CCC(C(=O)NCCc2csc(-c3ccccc3)n2)CC1,23.4% [at 1.35 µM] (inactive)
17,O=C(NCCc1csc(-c2ccccc2)n1)[C@H]1CCCN1C(=O)c1ccccc1Br,-16.7% [at 0.16 µM] (inactive)
18,Cc1nc(CCNC(=O)C2CCN(C(=O)c3ccccc3Cl)CC2)cs1,-5.21% [at 1.35 µM] (inactive)
19,CCOc1ccccc1C(=O)N1CCC(C(=O)NCCc2csc(-c3ccccc3)n2)CC1,-11.4% [at 5 µM] (inactive)
20,O=C(Nc1ccc(-c2nc(-c3ccccc3)co2)cc1)Nc1cccc(Br)c1,8.78% [at 10 µM] (inactive)
21,COc1cc(Nc2nc(SCc3ccc(Cl)cc3)nc3ccccc23)cc(OC)c1,21% [at 5 µM] (inactive)
22,CCOC(=O)CSc1nc(Nc2ccc(F)c(F)c2)c2ccccc2n1,-35.1% [at 0.35 µM] (inactive)
23,Fc1ccc(Nc2nc(SCc3cccc(Cl)c3)nc3ccccc23)cc1,-13.6% [at 1.35 µM] (inactive)
24,COc1ccc(CNc2nc(SCc3ccc(F)cc3)nc3ccccc23)cc1,10.3% (inactive)
25,Fc1ccc(CSc2nc(Nc3ccc(F)c(F)c3)c3ccccc3n2)cc1,9.75% [at 1.35 µM] (inactive)
26,Fc1ccc(Nc2nc(SCc3ccccc3Cl)nc3ccccc23)cc1,17.7% [at 0.68 µM] (inactive)
